# Experimental data taken from article PMC7862700, “An all-to-all approach to the identification of sequence-specific readers for epigenetic DNA modifications on cytosine”.
# Assays:
# Test in all cases: DAPPL (digital affinity profiling via proximity ligation, sequencing); 10 mM Tris-HCl pH 7.5, 50 mM NaCl, 1 mM DTT, 4% glycerol, room temperature, 30 min; GST-TFs on glutathione beads, 16-mer random dsDNA library, 0.1% formaldehyde crosslink after washing; high values mean tight binding
# FLI1 = molecular target: T1, FLI1 (Homo sapiens, UniProt Q01543 1-452); conditions: protein: recombinant; tags: N-terminal GST; dsDNA, one strand shown
# T1 sequence: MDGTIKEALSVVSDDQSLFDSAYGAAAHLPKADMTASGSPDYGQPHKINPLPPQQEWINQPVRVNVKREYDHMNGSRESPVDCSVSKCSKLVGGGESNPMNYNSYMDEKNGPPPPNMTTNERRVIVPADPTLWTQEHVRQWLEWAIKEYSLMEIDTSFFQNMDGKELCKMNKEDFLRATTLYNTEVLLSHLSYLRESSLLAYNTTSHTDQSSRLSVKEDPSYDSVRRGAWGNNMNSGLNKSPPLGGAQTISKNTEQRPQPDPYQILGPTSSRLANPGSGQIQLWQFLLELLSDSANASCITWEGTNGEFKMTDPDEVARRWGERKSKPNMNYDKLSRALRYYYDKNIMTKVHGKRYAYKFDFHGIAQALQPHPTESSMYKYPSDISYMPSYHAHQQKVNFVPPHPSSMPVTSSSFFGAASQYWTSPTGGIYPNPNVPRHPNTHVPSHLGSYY
# Method in brief: (§1)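 Each value of binding signal is a hexamer's read frequency for a factor divided by the same hexamer's frequency in the tag-only sample. Barcoded, bead-captured GST fusions of human transcription factors made in yeast were pooled with that sample and incubated with 200 nmole of a random double-stranded 16-mer DNA library in Tris/NaCl/DTT/glycerol buffer at room temperature for 30 min. Washing, 0.1% formaldehyde crosslinking, proximity ligation, PCR and Illumina NextSeq500 sequencing followed.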
# ELK1 = molecular target: T2, ELK1 (Homo sapiens, UniProt P19419 1-428); conditions: protein: recombinant; tags: N-terminal GST; dsDNA, one strand shown
# T2 sequence: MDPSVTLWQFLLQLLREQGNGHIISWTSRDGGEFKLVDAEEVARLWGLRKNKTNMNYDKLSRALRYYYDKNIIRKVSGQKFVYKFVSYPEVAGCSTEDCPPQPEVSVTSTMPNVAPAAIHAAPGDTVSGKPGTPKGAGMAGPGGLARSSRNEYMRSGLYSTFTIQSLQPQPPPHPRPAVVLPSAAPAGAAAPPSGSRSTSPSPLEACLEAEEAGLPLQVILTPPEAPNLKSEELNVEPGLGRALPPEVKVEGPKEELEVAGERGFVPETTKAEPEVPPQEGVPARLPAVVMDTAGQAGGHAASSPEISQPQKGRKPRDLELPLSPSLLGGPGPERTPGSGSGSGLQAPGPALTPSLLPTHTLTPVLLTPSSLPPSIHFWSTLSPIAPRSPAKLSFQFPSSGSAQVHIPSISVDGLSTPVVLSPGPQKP
# Method in brief: as §1
# GABPA = molecular target: T3, GABPA (Homo sapiens, UniProt Q06546 1-454); conditions: protein: recombinant; tags: N-terminal GST; dsDNA, one strand shown
# T3 sequence: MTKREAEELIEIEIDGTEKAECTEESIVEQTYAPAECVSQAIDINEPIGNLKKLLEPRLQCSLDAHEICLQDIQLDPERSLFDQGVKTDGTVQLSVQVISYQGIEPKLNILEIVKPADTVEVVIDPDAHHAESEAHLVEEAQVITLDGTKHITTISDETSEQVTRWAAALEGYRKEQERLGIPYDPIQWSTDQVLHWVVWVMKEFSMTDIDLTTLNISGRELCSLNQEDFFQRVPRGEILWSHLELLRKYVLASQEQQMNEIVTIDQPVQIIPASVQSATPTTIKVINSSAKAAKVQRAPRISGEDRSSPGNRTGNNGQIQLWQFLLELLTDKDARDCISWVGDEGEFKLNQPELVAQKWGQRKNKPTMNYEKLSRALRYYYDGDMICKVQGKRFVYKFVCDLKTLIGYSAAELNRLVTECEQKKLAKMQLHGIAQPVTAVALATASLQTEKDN
# Method in brief: as §1
# ERG = molecular target: T4, ERG (Homo sapiens, UniProt P11308 1-479); conditions: protein: recombinant; tags: N-terminal GST; dsDNA, one strand shown
# T4 sequence: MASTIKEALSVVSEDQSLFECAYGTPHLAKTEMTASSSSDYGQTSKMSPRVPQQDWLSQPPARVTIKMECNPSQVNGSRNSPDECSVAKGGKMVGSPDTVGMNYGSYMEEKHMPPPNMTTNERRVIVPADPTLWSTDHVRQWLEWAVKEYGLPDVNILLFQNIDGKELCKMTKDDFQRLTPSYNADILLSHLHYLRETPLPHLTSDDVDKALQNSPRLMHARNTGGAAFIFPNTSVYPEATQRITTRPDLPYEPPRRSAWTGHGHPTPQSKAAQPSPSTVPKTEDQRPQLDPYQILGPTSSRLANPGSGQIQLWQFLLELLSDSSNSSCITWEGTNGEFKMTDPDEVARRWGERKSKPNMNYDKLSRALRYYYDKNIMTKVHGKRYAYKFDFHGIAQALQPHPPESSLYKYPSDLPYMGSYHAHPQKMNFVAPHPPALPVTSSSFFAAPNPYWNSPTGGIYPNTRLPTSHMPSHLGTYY
# Method in brief: as §1
# ELF1 = ELF1 (Homo sapiens, UniProt P32519 1-619); conditions: protein: recombinant; tags: N-terminal GST; dsDNA, one strand shown
# ELF1, sequence (P32519 whole entry): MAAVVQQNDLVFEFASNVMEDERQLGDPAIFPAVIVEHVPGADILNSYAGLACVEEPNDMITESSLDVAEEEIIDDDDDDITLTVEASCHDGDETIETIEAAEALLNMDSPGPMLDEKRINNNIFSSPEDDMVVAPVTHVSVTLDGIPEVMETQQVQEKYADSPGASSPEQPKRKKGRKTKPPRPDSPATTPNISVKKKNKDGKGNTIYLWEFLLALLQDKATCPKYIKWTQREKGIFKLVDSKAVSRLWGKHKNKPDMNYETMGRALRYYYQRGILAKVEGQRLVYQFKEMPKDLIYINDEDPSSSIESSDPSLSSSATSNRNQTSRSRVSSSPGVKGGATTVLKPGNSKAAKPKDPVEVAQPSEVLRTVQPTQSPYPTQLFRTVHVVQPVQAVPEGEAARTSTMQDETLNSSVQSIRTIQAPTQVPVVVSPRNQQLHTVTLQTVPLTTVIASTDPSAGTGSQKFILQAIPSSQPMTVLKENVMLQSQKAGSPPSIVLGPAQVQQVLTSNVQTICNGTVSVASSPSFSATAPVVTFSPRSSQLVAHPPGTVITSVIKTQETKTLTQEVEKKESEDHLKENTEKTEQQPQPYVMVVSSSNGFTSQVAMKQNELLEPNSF
# Method in brief: as §1
# EHF = molecular target: T5, EHF (Homo sapiens, UniProt Q9NZC4 1-300); conditions: protein: recombinant; tags: N-terminal GST; dsDNA, one strand shown
# T5 sequence: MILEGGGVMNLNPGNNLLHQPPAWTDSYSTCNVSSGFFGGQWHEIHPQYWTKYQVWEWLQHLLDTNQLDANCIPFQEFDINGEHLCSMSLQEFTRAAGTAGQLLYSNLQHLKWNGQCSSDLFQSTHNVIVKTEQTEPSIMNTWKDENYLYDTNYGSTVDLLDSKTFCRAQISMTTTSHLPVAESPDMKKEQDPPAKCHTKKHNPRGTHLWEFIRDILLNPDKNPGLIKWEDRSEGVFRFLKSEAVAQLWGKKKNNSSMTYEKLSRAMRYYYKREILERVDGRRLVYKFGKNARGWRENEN
# Method in brief: as §1
# SPI1 = SPI1 (Homo sapiens, UniProt P17947 1-270); conditions: protein: recombinant; tags: N-terminal GST; dsDNA, one strand shown
# Method in brief: as §1
# SPIB = SPIB (Homo sapiens, UniProt Q01892 1-262); conditions: protein: recombinant; tags: N-terminal GST; dsDNA, one strand shown
# SPIB, sequence (Q01892 whole entry): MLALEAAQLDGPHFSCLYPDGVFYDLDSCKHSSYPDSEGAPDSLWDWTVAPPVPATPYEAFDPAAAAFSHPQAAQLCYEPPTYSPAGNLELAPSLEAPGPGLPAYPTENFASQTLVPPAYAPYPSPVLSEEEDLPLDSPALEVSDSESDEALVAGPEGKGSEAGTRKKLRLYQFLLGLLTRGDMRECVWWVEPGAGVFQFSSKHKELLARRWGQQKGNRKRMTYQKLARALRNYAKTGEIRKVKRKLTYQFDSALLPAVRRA
# Method in brief: as §1
# ELK3 = molecular target: T6, ELK3 (Homo sapiens, UniProt P41970 1-407); conditions: protein: recombinant; tags: N-terminal GST; dsDNA, one strand shown
# T6 sequence: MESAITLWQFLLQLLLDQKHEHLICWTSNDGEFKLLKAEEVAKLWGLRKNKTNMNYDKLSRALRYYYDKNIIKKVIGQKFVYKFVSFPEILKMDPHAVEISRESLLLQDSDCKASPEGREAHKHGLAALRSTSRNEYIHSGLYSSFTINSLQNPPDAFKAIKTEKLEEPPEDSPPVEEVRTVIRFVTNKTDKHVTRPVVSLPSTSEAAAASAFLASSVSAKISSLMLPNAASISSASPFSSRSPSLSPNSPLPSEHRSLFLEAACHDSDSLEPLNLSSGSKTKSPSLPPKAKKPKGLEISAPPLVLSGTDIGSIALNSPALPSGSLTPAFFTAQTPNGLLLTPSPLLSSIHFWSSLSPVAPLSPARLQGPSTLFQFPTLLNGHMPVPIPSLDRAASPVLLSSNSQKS
# Method in brief: as §1
# FEV = molecular target: T7, FEV (Homo sapiens, UniProt Q99581 1-238); conditions: protein: recombinant; tags: N-terminal GST; dsDNA, one strand shown
# T7 sequence: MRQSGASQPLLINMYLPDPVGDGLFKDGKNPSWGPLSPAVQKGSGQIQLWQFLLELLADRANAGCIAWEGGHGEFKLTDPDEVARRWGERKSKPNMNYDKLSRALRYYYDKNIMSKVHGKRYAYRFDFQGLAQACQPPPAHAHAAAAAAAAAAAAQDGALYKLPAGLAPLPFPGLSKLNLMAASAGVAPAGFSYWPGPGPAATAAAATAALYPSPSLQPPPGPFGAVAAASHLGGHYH
# Method in brief: as §1
# ETV5 = ETV5 (Homo sapiens, UniProt P41161 1-510); conditions: protein: recombinant; tags: N-terminal GST; dsDNA, one strand shown
# ETV5, sequence (P41161 whole entry): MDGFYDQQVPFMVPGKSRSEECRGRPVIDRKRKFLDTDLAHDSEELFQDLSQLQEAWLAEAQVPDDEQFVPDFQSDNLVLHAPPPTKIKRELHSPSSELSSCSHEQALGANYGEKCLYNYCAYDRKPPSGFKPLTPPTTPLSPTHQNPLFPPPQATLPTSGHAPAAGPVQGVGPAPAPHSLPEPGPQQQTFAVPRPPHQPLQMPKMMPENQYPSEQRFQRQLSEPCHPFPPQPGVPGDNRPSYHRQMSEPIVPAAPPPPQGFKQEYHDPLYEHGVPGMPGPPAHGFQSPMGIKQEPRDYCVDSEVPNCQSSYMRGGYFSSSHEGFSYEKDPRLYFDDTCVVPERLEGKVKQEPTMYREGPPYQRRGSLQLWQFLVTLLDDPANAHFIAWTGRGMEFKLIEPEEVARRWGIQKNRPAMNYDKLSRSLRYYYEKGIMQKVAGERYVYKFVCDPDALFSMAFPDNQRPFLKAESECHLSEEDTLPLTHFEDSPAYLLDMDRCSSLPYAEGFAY
# Method in brief: as §1
# HSF1 = HSF1 (Homo sapiens, UniProt Q00613 1-529); conditions: protein: recombinant; tags: N-terminal GST; chain copies: 3; dsDNA, one strand shown
# HSF1, sequence (Q00613 whole entry): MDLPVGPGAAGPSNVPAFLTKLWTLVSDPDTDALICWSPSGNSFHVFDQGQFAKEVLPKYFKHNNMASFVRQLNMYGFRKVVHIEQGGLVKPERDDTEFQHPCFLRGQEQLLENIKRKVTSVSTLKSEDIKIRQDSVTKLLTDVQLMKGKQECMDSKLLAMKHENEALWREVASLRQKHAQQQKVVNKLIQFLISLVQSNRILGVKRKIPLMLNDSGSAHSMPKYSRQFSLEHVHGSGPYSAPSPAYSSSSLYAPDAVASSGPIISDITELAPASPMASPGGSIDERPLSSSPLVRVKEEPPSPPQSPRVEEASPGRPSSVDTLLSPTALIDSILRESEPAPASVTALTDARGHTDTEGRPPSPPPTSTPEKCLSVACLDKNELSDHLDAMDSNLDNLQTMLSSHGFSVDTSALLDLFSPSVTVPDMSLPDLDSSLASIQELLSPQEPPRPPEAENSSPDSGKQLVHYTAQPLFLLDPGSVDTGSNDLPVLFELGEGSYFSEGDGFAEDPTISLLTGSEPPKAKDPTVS
# Method in brief: as §1
# SPIC = molecular target: T8, SPIC (Homo sapiens, UniProt Q8N5J4 1-248); conditions: protein: recombinant; tags: N-terminal GST; dsDNA, one strand shown
# T8 sequence: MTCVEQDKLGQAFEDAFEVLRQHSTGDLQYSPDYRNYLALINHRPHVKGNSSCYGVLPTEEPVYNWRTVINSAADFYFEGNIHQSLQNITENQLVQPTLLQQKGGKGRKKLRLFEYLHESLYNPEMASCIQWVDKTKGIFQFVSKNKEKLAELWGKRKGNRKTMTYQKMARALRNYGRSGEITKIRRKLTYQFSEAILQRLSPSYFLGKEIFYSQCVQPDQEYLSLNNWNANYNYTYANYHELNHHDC
# Method in brief: as §1
# ELF4 = ELF4 (Homo sapiens, UniProt Q99607 1-663); conditions: protein: recombinant; tags: N-terminal GST; dsDNA, one strand shown
# ELF4, sequence (Q99607 whole entry): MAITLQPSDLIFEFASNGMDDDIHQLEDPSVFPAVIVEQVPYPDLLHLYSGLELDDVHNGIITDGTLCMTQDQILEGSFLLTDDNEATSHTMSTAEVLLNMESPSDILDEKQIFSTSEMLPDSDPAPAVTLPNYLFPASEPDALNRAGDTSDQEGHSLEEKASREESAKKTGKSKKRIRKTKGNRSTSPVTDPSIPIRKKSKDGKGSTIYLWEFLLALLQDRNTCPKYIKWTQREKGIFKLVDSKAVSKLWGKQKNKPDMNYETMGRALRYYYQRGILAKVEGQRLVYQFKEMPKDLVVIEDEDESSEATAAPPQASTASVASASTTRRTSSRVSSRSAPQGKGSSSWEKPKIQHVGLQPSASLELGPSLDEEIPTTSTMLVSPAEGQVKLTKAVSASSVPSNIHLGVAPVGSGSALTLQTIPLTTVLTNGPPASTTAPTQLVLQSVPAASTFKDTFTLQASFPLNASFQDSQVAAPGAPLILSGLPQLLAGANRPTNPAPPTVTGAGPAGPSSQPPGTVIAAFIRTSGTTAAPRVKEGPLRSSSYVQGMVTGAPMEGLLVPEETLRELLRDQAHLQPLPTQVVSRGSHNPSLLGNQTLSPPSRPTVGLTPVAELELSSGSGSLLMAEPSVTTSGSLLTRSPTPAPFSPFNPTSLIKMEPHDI
# Method in brief: as §1
# ELK4 = molecular target: T9, ELK4 (Homo sapiens, UniProt P28324-2 1-405); conditions: protein: recombinant; tags: N-terminal GST; dsDNA, one strand shown
# T9 sequence: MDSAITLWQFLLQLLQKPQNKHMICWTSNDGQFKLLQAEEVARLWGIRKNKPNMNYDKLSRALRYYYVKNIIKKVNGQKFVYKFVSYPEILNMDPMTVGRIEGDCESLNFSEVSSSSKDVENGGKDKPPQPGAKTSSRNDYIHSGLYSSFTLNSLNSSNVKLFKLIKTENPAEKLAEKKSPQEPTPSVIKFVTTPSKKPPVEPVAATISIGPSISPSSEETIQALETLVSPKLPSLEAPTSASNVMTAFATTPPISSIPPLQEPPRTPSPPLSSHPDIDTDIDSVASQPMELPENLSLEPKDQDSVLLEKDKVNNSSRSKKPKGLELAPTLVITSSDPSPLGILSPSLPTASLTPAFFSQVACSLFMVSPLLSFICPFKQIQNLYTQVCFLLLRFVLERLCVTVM
# Method in brief: as §1
# ETV2 = molecular target: T10, ETV2 (Homo sapiens, UniProt O00321 1-342); conditions: protein: recombinant; tags: N-terminal GST; dsDNA, one strand shown
# T10 sequence: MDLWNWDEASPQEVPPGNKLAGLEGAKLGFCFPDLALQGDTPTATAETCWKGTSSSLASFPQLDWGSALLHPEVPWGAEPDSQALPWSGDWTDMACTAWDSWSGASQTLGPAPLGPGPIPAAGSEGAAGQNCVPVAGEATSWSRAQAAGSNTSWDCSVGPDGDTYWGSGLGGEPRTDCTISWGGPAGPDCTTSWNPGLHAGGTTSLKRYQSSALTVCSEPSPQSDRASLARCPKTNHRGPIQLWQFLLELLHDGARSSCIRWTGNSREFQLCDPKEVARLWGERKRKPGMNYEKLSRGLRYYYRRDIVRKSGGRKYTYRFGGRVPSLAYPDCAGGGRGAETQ
# Method in brief: as §1
# ELF3 = molecular target: T11, ELF3 (Homo sapiens, UniProt P78545 1-371); conditions: protein: recombinant; tags: N-terminal GST; dsDNA, one strand shown
# T11 sequence: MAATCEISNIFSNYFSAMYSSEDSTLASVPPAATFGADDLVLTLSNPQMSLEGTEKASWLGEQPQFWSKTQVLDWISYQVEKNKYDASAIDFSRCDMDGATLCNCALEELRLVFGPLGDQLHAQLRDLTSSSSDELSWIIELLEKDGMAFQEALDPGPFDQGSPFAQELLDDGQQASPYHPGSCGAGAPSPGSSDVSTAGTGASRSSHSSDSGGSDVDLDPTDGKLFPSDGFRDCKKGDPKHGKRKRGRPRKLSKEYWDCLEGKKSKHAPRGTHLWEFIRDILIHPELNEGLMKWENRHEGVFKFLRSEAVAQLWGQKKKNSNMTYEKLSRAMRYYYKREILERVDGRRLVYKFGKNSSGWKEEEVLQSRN
# Method in brief: as §1
# CRX = CRX (Homo sapiens, UniProt O43186 1-299); conditions: protein: recombinant; tags: N-terminal GST; dsDNA, one strand shown
# CRX, sequence (O43186 whole entry): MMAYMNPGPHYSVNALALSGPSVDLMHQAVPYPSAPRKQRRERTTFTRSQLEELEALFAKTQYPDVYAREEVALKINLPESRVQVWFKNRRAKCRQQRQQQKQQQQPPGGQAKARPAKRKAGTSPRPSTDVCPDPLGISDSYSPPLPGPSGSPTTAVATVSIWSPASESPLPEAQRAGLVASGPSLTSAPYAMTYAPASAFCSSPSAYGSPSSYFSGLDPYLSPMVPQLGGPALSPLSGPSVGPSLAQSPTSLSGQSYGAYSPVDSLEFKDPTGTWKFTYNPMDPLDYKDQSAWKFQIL
# Method in brief: as §1
# ETV1 = ETV1 (Homo sapiens, UniProt P50549 1-477); conditions: protein: recombinant; tags: N-terminal GST; dsDNA, one strand shown
# ETV1, sequence (P50549 whole entry): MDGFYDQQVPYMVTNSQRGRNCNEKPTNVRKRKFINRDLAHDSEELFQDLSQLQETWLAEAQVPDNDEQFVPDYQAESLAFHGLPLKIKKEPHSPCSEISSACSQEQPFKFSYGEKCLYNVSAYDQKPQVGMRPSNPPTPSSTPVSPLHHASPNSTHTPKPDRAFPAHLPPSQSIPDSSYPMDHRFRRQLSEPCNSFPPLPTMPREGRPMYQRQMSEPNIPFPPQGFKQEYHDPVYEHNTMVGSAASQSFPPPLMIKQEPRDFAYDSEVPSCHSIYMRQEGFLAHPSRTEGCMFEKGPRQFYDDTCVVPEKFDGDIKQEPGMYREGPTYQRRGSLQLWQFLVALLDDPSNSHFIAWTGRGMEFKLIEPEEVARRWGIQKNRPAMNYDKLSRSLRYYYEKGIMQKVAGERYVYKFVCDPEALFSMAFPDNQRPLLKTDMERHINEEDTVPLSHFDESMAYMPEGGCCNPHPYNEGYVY
# Method in brief: as §1
sequence,measurement,setting,value
TTGGTG,binding signal,FLI1,"1.35 fold enrichment (6-mer frequency, TF over GST control)"
same,binding signal,ELK1,"1.21 fold enrichment (6-mer frequency, TF over GST control)"
same,binding signal,GABPA,"1.42 fold enrichment (6-mer frequency, TF over GST control)"
same,binding signal,ERG,"1.23 fold enrichment (6-mer frequency, TF over GST control)"
same,binding signal,ELF1,"1.3 fold enrichment (6-mer frequency, TF over GST control)"
same,binding signal,EHF,"1.43 fold enrichment (6-mer frequency, TF over GST control)"
same,binding signal,SPI1,"1.22 fold enrichment (6-mer frequency, TF over GST control)"
same,binding signal,SPIB,"1.22 fold enrichment (6-mer frequency, TF over GST control)"
same,binding signal,ELK3,"1.55 fold enrichment (6-mer frequency, TF over GST control)"
same,binding signal,FEV,"1.22 fold enrichment (6-mer frequency, TF over GST control)"
same,binding signal,ETV5,"1.32 fold enrichment (6-mer frequency, TF over GST control)"
same,binding signal,HSF1,"1.18 fold enrichment (6-mer frequency, TF over GST control)"
same,binding signal,SPIC,"1.32 fold enrichment (6-mer frequency, TF over GST control)"
same,binding signal,ELF4,"1.3 fold enrichment (6-mer frequency, TF over GST control)"
same,binding signal,ELK4,"1.44 fold enrichment (6-mer frequency, TF over GST control)"
same,binding signal,ETV2,"1.52 fold enrichment (6-mer frequency, TF over GST control)"
same,binding signal,ELF3,"1.3 fold enrichment (6-mer frequency, TF over GST control)"
same,binding signal,CRX,"1.28 fold enrichment (6-mer frequency, TF over GST control)"
same,binding signal,ETV1,"1.41 fold enrichment (6-mer frequency, TF over GST control)"
